Bioassay records from PubChem BioAssay.
HPGD block – blocks human HPGD enzyme activity | 150,000 compounds, 4.3% hits | Potency, µM, inactives show at the highest dose activity change, negative = inhibition, hits mostly inhibitors | P15428 | purified HPGD, NADH fluorescence kinetic, PGE2 substrate; active = well fitted inhibition curve with a large enough effect, not every such curve was filed as active; inconclusive = small, poorly fitted or top-dose-only effect, or another doubt; inactive = no such curve, though single readings can be large or run the other way; note: potency is the fitted concentration of half-maximal effect
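NADH formation kinetics: reaction with 30 uM PGE2 and 1 mM NAD+ (final), 20 nM enzyme, Tris-HCl pH 8 with Tween 20, after 15 min compound preincubation at room temperature. Fluorescence change, last versus first of five reads.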
12-hLO inh – inhibitors of human 12-lipoxygenase (ALOX12); 150,000 compounds, 0.12% hits; AID 1452; Potency, µM (highest dose often 57.1 µM), for the others: at the highest dose activity change, negative = inhibition, most hits filed as inhibitors; purified 12-hLO, xylenol orange hydroperoxide absorbance; note: potency is the fitted concentration of half-maximal effect; nearly all actives have a fitted effect of over 55% in size
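Purified human 12hLO (150 nM), preincubated 15 min with compound, then 40 uM arachidonic acid for 30 min, room temperature, Hepes pH 7.0 with 0.01% Triton X-100. Hydroperoxide detected by ferrous iron/xylenol orange; 573/405 nm absorbance ratio gives reaction progress.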
IMPase Li cell – IMPase inhibition in cells with lithium potentiation | AID 1457 | 210,000 compounds, 0.35% hits | Potency, µM (top dose mostly 59.4 µM), inactives show top-dose activity, negative = IMPase inhibition, hits mostly inhibitors | CHO-M1 cells, IP1 TR-FRET (IP-One), carbachol + lithium;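 note: IP1 builds up when IMPase is blocked and the TR-FRET signal falls; potency is the fitted concentration of half-maximal effect; plate controls were basal vehicle for no effect and high inhibitor control for full effect; nearly all actives have a fitted effect of over 50% in size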
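Steps: plate 2000 CHO-M1 cells per well and culture 16–30 h; add compound and lithium; incubate 30 min, 37C; add d2-IP1 tracer and Eu cryptate anti-IP1 antibody in lysis buffer; read after 10 min at room temperature.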
PNC inhibitor – perinucleolar compartment assembly inhibition; PC3M PTB-GFP, PNC prevalence imaging, 16 h; stronger effect = lower value; 140,000 compounds, 3.1% hits; activity change (PNC), negative = inhibition, % at 10 µM;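 active = readout at or below -70, meaning at least 70% loss of cells showing the perinucleolar compartment, a nuclear body marking cancer cells; inconclusive = readout between -30 and a set limit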;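 note: plate controls were DMSO wells for no effect and camptothecin positive control wells for full effect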
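PC3M cells stably expressing PTB-GFP, 750–1000 cells/well, treated 16 h at 37 °C with compound (23 nl of library stock), in duplicate. After paraformaldehyde fixation and Hoechst stain, imaged at 20x; PNC prevalence scored by image analysis.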
15-hLO-2 inh – inhibitors of human 15-lipoxygenase 2 (ALOX15B); O15296; purified 15hLO-2, xylenol orange hydroperoxide absorbance; Potency, µM (highest dose often 57.1 µM), for the others: at the highest dose activity change, negative = inhibition, usual class: inhibitors; 110,000 compounds, 0.56% hits; AID 881; note: potency is the fitted concentration of half-maximal effect; nearly all actives have a fitted effect of over 60% in size
Target sequence (O15296 whole entry, looked up): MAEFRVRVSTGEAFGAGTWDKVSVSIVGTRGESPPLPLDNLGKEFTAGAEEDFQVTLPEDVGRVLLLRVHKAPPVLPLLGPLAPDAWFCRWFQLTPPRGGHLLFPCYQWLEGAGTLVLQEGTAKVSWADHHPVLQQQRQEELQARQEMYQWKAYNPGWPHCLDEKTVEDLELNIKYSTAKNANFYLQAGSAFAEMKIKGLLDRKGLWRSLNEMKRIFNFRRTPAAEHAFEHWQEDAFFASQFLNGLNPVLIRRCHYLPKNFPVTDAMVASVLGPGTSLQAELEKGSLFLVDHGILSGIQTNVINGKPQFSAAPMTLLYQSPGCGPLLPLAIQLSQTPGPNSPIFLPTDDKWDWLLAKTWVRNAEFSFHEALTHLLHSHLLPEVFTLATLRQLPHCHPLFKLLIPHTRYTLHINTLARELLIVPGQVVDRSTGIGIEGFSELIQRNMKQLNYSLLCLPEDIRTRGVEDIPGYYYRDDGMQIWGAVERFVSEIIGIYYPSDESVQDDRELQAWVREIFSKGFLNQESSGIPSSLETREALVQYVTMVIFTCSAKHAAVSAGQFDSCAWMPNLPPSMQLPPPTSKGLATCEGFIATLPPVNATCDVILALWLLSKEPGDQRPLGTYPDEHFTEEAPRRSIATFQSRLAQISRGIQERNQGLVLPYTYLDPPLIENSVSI
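Read-out: hydroperoxide product oxidises ferrous iron, measured as xylenol orange complex via the 573-to-405 nm absorbance ratio after 30 min. Reaction: 50 nM enzyme, 15 min compound preincubation, 45 uM arachidonic acid, 90 min RT, Hepes pH 7.5 with Triton X-100.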
IMPase cell inh – membrane-permeable compound that blocks inositol monophosphatase. 120,000 tested, under 10 active. P97697. inhibition (IP1 accumulation), % at 46.1 µM. CHO-M1 cells, IP1 accumulation, HTRF TR-FRET ratio; active = well fitted curve in the direction sought with a large enough effect in the signal ratio, not every such curve was filed as active; inconclusive = small, poorly fitted or top-dose-only effect, or a change in a side signal; inactive = no such curve, though single readings can be large or run the other way; the % refers to the signal ratio;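 note: cells stimulated with carbachol in lithium chloride buffer; plate controls were DMSO basal wells for no effect and reference inhibitor wells for full effect; higher means more IMPase inhibition seen as more IP1 and lower FRET ratio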
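Measured: the HTRF emission ratio (665/620 nm) plus the 620 nm donor channel, each fitted to the Hill equation to give AC50. Cells were CHO-M1 given compounds up to 46 uM and a 30 min carbachol stimulation at 37C.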
* hit, by the source's call; ? = inconclusive; nt = not tested or not shown; [ ] = another dose, or the depositor's remark. Most compounds without a hit are left out; they make up all but 5.3% or so of the library. Unless noted, calls come from the whole dose curve; as a rule, active = well fitted curve in the direction sought with a large enough effect; inconclusive = small, poorly fitted or top-dose-only effect, or another doubt; inactive = no such curve, though single readings can be large; an effect the other way counts as inactive or inconclusive. Unless noted, % is set by controls: 0 for no effect and ±100 for the full control effect.

SMILES | HPGD block | 12-hLO inh | IMPase Li cell | PNC inhibitor | 15-hLO-2 inh | IMPase cell inh
O=C(Nc1ncnc2sc3c(c12)CCCC3)c1ccncc1 | nt | nt | 3% | nt | nt | nt
C=CCn1c(C)cc(C(=O)COC(=O)c2ccc3c(c2)NC(=O)CS3)c1C | 22µM* | -1% | 12% | -81* | nt | nt
S=c1nc[nH]c2c1[nH]c1ccccc12 | 25µM* | 3% | 4.5µM* | ? | -25% | ?
O=C(O)c1cccc(Cn2cc(Cl)cn2)c1 | 1% | 1% | -2%[38.3 µM] | 12 | -9% | -5
COC(=O)CCc1c(C)nc(N)[nH]c1=O | 1% | 8% | 18%[38.3 µM] | -112* | -1% | -1
CCOc1cc(/C=C2\CCC/C(=C\c3cc(Cl)c(O)c(OCC)c3)C2=O)cc(Cl)c1O | 16µM* | -6% | 19%[38.3 µM] | 28 | ? | 10
CCN1CCN(Cc2c(O)ccc3c(=O)c(Oc4ccccc4C(C)C)c(C(F)(F)F)oc23)CC1 | nt | nt | nt | nt | nt | -2
CCOC(=O)c1cc(-c2ccccc2)sc1NC(=O)C(C)N1C(=O)c2ccccc2C1=O (configuration not stated) | -6% | 0% | -1% | 12 | nt | -3
O=C(OCc1ccc(Cl)cc1)c1ccccc1C(=O)c1ccccc1 | -18% | -1% | -6%[38.3 µM] | 53 | -9% | 6
CN1/C(=C\C(=S)NC(=O)c2ccc([N+](=O)[O-])cc2)C(C)(C)c2ccccc21 | -1% | 1% | -6% | -10 | nt | -3
COc1cccc(/C=N/NC(=O)c2csc(-n3nc(C)cc3C(F)(F)F)n2)c1 | -28% | 2% | 10%[38.3 µM] | -90* | -3% | 8
Cn1c(SCC(=O)Nc2ccc3cn[nH]c3c2)nnc1-c1cnccn1 | -9% | -4% | -6%[38.3 µM] | -100* | 2% | -6
O=C(NCc1cccnc1)/C(=C\c1ccc(-c2ccc(Cl)c(Cl)c2)o1)S(=O)(=O)c1ccccc1 | ? | 3% | 8% | -81* | nt | 14
O=C(COc1ccccc1)Nc1ccccc1NS(=O)(=O)c1cccs1 | -9% | 2% | -3% | -100* | nt | nt
CC1(C)Cc2nc3oc4c(=S)nc[nH]c4c3cc2CO1 | 28µM* | -5% | ? | -10 | ? | ?
Cc1ccc(NC(=O)NCc2c(C)nn(C)c2C)cc1Cl | nt | nt | 5% | nt | nt | nt
O=[N+]([O-])c1ccc(NCCO)c(OCCO)c1 | -8% | -2% | 2% | nt | -18% | nt
CC(C)c1onc(C(=O)N2CCCCC2)c1[N+](=O)[O-] | 14µM* | 1% | 1% | -2 | nt | nt
CC(C)Cn1c(-c2ccccc2F)n[nH]c1=S | -24% | -2% | 3%[38.3 µM] | 16 | 0% | -1
COc1ccccc1C1CN(c2ccc(F)cc2F)N=C1c1cccs1 (configuration not stated) | ? | -17% | 14µM* | -94* | -6% | -26
COc1ccccc1NC(=S)c1ccccc1 | 22µM* | -1% | -2% | -27 | nt | nt
CCn1c2ccccc2c2cc(NC(=O)c3cc(OC)c(OC)c(OC)c3)ccc21 | ? | -11% | -7%[38.3 µM] | ? | 7% | 5
COc1ccc(CN2CCCC(C(=O)N3CCCC3)C2)cc1 (configuration not stated) | -4% | -7% | 11%[38.3 µM] | 54 | -14% | 2
O=C(Cn1cc(S(=O)(=O)Cc2ccccc2)c2ccccc21)Nc1ccccc1 | -14% | -4% | 1% | -82* | nt | nt
O=C(CCSc1ccccc1)NC1CCCCCC1 | nt | nt | 0% | nt | nt | nt
SMILES | HPGD block | 12-hLO inh | IMPase Li cell | PNC inhibitor | 15-hLO-2 inh | IMPase cell inh
CC(C)(C)c1nnc(NC(=O)CCn2cnc3ccccc3c2=O)s1 | nt | nt | 6% | nt | nt | nt
CC1CCN(C(=O)c2ccc(N(C)S(C)(=O)=O)cc2)CC1 | 14µM* | -1% | 16%[38.3 µM] | ? | 6% | 0
CCOC(=O)CSC1=NC(=O)CS1 | 14µM* | -3% | 12%[38.3 µM] | ? | -24% | 1
COc1nn(CC(=O)N2N=C(C(F)F)CC2(O)C(F)F)cc1[N+](=O)[O-] (configuration not stated) | -18% | 0% | -1% | -90* | nt | 0
COc1cc(C)c(S(=O)(=O)N2CCOCC2)cc1C | -9% | 10% | -1% | -100* | nt | 2
CSc1ccccc1-c1nnc(-c2ccc(Cl)cc2Cl)o1 | ? | 1% | ? | ? | -9% | 2
COCc1nnc(NC(=O)CSc2ccccc2)s1 | -4% | -2% | 6%[38.3 µM] | 28 | 2% | -1
O=C(/C=C/Nc1ccccc1F)c1ccc(Br)cc1 | -16% | 2% | 1% | -115* | nt | nt
CC1CCN(c2ccc([N+](=O)[O-])cc2C(=O)O)CC1 | -2% | -5% | -4% | 26 | nt | -4
CN(C)c1ccc(-c2cncnc2Nc2ccc(F)cc2)cc1 | nt | nt | 20% | nt | 26% | nt
COc1ccc(Cl)cc1NC(=O)CN1C(=O)CCS(=O)(=O)c2ccccc21 | -14% | -1% | 4% | -100* | nt | -9
O=C1/C(=C\c2ccc(-c3ccccc3[N+](=O)[O-])o2)C(c2ccccc2)=NN1c1ccccc1 | ? | -1% | 3% | -86* | nt | 1
C=CCSc1nc2sc3c(c2c(=O)n1CC)CCc1ccccc1-3 | 2.2µM* | ? | 7%[38.3 µM] | -4 | ? | -6
CCOC(=O)c1cc(NC(=O)c2ccccc2)c(=O)n2c1oc1ccc(Cl)cc12 | nt | nt | nt | nt | nt | -5
O=C(Nc1ccc2cn[nH]c2c1)c1c(Cl)cccc1Cl | 22µM* | 1% | 2% | -23 | nt | 6
COc1ccc(S(=O)(=O)N(CC(=O)Nc2cccnc2)c2ccccc2OC)cc1 | 2.2µM* | 0% | 47%[38.3 µM] | -11 | -1% | 11
Cc1nn(C)cc1CNC(=O)Nc1ccc(Cl)c(Cl)c1 | 16µM* | 6% | 35%[38.3 µM] | 27 | 4% | 4
COc1nc(-c2ccccc2)ccc1-c1noc(-c2ccc(F)cc2)n1 | ? | -8% | 8.9µM* | -9 | 7% | 2
O=C(Cn1cc(C(F)(F)F)ccc1=O)Nc1cccc(S(=O)(=O)N2CCOCC2)c1 | -6% | -5% | -1% | 84 | nt | 5
COc1ccc(CCNC(=O)c2ccc(N3CCCC3=O)cc2)cc1OC | -6% | 2% | 15%[38.3 µM] | ? | 3% | -1
COc1cc(/C=N/NC(=O)c2nc3ccccn3c2C)cc(OC)c1O | nt | nt | 22% | nt | nt | nt
